The source made the active and inactive calls.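 How the source made its calls: active means fitted half-maximal effect concentration at or below the top concentration tested; inactive means the rest.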
experiment: TCF/LEF reporter activation, dose response, orthogonal assay for GSK3b inhibitor project, cell-based, HEK293T, firefly luciferase, dry powder (AID 624086); details: 24 h; series mostly up to 26 µM

outcome, inactive:
CC1(C)CC(=O)C2=C(C1)Nc1n[nH]c(C(F)(F)F)c1C2c1cc(F)ccc1F (configuration not stated)
Cc1[nH]nc2c1C(c1cccnc1)C1=C(CC(C)(C)CC1=O)N2 (configuration not stated)
Cc1[nH]nc2nc3c(c(-c4cccs4)c12)C(=O)CC(C)(C)C3
O/N=C/c1cn(-c2ccccc2)nc1-c1ccccc1
COc1ccc(C2C3=C(CC(C)(C)CC3=O)Nc3n[nH]c(C)c32)cc1 (configuration not stated)
COc1ccccc1-c1c2c(nc3n[nH]c(C)c13)CCC2=O
Cc1ccccc1C1C2=C(CC(C)(C)CC2=O)Nc2n[nH]c(C)c21 (configuration not stated)
COc1ccccc1C1C2=C(CC(C)(C)CC2=O)Nc2onc(C)c21 (configuration not stated)
CC1(C)CC(=O)C2=C(C1)Nc1n[nH]c(C(F)(F)F)c1C2c1cc(F)ccc1OC(F)(F)F (configuration not stated)
Cc1[nH]nc2nc3c(cc12)C(=O)CC(C)(C)C3
Cc1[nH]nc2nc3c(c(-c4ccccc4)c12)C(=O)CC(C)(C)C3
Cc1[nH]nc2c1C(C1CC1)C1=C(CC(C)(C)CC1=O)N2 (configuration not stated)
Cc1[nH]nc2c1C(c1ccn[nH]1)C1=C(CC(C)(C)CC1=O)N2 (configuration not stated)
COc1ccccc1C1C2=C(CC(C)(C)CC2=O)Nc2n[nH]c(-c3ccccc3)c21 (configuration not stated)
Cc1[nH]nc2c1C(C)(c1ccccc1)C1=C(CC(C)(C)CC1=O)N2 (configuration not stated)
COc1ccccc1C1C2=C(CCCC2=O)Nc2n[nH]c(C)c21 (configuration not stated)
CNC(=O)c1cn(-c2ccccc2)nc1-c1ccc(OC)cc1
COc1ccccc1C1C2=C(CCC(C)(C)C2=O)Nc2n[nH]c(C)c21 (configuration not stated)
Cc1[nH]nc2c1[C@H](c1cccs1)C1=C(CC(C)(C)CC1=O)N2
CC1(C)CC(=O)/C(=C\c2ccccc2C(F)(F)F)C(=Nc2cc(C(F)(F)F)[nH]n2)C1
COc1cccc(C2C3=C(CC(C)(C)CC3=O)Nc3n[nH]c(C)c32)c1 (configuration not stated)
CN(C)Cc1cn(-c2ccccc2)nc1-c1ccccc1
Cc1[nH]nc2c1C(c1cccc(F)c1)C1=C(CC(C)(C)CC1=O)N2 (configuration not stated)
CC(C)c1ccc(-c2nn(-c3ccccc3)cc2/C=N/O)cc1
Cc1[nH]nc2c1C(c1ccc(F)cc1)C1=C(CC(C)(C)CC1=O)N2 (configuration not stated)
CC1(C)CC(=O)/C(=C\c2cccc(F)c2C(F)(F)F)C(=Nc2cc(C(F)(F)F)[nH]n2)C1
Cc1ccc(C2C3=C(CC(C)(C)CC3=O)Nc3n[nH]c(C)c32)cc1 (configuration not stated)
COc1ccccc1C1C(C(C)=O)=C(C)Nc2n[nH]c(C)c21 (configuration not stated)
Cc1[nH]nc2c1C(c1ccc3c(c1)OCO3)C1=C(CC(C)(C)CC1=O)N2 (configuration not stated)
CC1(C)CC(=O)C2=C(C1)Nc1n[nH]c(C(F)(F)F)c1C2c1ccc(F)cc1C(F)(F)F (configuration not stated)
Cc1[nH]nc2c1[C@H](c1ccccc1C(F)(F)F)C1=C(CC(C)(C)CC1=O)N2
COc1ccc(-c2nn(-c3ccccc3)cc2C(=O)O)cc1
